The campaign covered roughly 340,000 compounds. About 1,200 (0.35%) were called active. This is one part of a sample in which actives are shown more often than they occur. Values without a mark were called inactive.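 The calls were made as follows: active = potentiation over 3 SD above the plate norm (cut at about 30% in these data); inactive = the rest.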

Experimental findings from PubChem BioAssay AID485347 (National Center for Advancing Translational Sciences (NCATS), 2010) are described below.

The target of this assay is D(2) dopamine receptor (Homo sapiens) (UniProt P14416). The assay can be described thus: HTS Assay for Positive Allosteric Modulators of the Human D2 Dopamine Receptor: Primary Screen for Potentiators. Also: 0% is about no effect. The settings on record: HEK293 T-REx D2, calcium flux, EC20 dopamine potentiation; at 10 µM; stronger effect = higher value. The text has this: NIH Chemical Genomics Center [NCGC] NIH Molecular Libraries Probe Centers Network [MLPCN] MLPCN Grant: NS064831-01 Assay Submitter (PI): David Sibley Dopamine receptors (DARs) are involved in the etiology and/or therapy of a number of neuropsychiatric and endocrine disorders. For instance, all receptor-based antiparkinsonian drugs work via stimulating the D2 DAR subtype whereas all FDA-approved antipsychotic agents are antagonists of this receptor. […] There are three different types of allosteric modulators that we are seeking, two of which will stimulate or augment receptor signaling, allosteric agonists and potentiators, while the third, allosteric antagonists, will attenuate receptor signaling. The present primary screening assay measures compound potentiation of an EC20 dopamine response by tracking calcium flux in a […], inducible Hek293 Trex D2 cell line.
Chain of D(2) dopamine receptor (Homo sapiens) (P14416 whole entry, looked up): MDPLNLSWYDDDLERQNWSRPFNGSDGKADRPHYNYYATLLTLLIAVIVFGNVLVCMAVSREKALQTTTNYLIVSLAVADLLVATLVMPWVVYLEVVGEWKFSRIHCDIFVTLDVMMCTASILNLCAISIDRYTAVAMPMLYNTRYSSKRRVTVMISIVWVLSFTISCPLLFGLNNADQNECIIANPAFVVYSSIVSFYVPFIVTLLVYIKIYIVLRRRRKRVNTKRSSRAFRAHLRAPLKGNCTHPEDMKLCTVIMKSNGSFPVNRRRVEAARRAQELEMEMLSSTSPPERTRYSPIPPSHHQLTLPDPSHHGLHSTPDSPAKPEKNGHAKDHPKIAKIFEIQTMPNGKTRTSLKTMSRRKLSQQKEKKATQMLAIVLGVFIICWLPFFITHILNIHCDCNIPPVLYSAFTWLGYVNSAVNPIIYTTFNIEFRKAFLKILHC
Freshly passaged cells are plated in 1536 well black, clear bottom plates at a density of 4000 cells/well in 3 ul of complete media containing 1x tetracycline inducer. After an overnight incubation at 30 C in 5% CO2, cells are loaded with 2 ul of the no wash Calcium Assay Kit (ABD Bioquest) and incubated at room temperature for 30 to 90 minutes. A 10 cycle (1 second/cycle) baseline measurement is taken and then the FDSS online 1536 pintool delivers 23 nl of compound library (as well as dopamine controls) to the plate. The plate is measured for kinetically at 1 cycle/sec for 180 seconds and is considered to be the agonist portion of the assay (eg, compounds which activate a positive calcium response during this portion are flagged as potential agonists). Following the 180 second read, 1 ul of an EC20 of dopamine is delivered by an onboard pipette head. Measurements are taken kinetically for an additional 180 seconds.
For orientation: Calcium assays in cells follow changes in intracellular calcium, usually with a dye or a luminescent sensor.
Consider `CC12CCC(C(=O)N(NC(=O)c3ccccc3O)C1=O)C2(C)C` (stereo not given), for which the potentiation was 13.8%.
Regarding `NS(=O)(=O)c1cccc(NC(=O)CC23CC4CC(CC(Br)(C4)C2)C3)c1`, the potentiation is 38.8% (active).
With `Cc1ccc(-n2cnc3cc(C(=O)NCCC4=CCCCC4)ccc32)cc1Cl`, the potentiation is 9.63%.
Take `CCc1cc2c(=O)n(-c3ccccc3)c(SCC(=O)O)nc2s1`: the potentiation is -3.23%.
With `CCCCNC(=S)NNC(=O)c1cc(C)on1`, the potentiation was 37% (active).
In the case of `COc1cccc(-c2nc(CS(=O)(=O)CC(=O)N3CCN(c4cc(C)ccc4C)CC3)c(C)o2)c1` it was 20.2%; in that of `CCc1nn(CC(=O)N2CCN(c3cccc(C(F)(F)F)c3)CC2)c(=O)c2cc3occc3n12`, 4.66%; in that of `Cc1ccc(-c2nn(CCC(=O)Nc3ccc(Cl)c(Cl)c3)c(=O)c3ccccc23)cc1`, -14.9%.
With `CCc1ccc(NC(=O)c2nn(-c3ccc(C)cc3)c(=O)n(C)c2=O)cc1`, the potentiation was 11.1%.
In the case of `CCn1c2ccccc2c2cc(NC(=O)COc3ccc(C)cc3C)ccc21`, the potentiation is -13%.
For the molecule `O=C(COc1ccc(Cl)cc1)N1CCN(c2cccc(C(F)(F)F)c2)CC1`, the potentiation is 35.5% (active).
In the case of `CCOc1ccc(CCNC(=O)c2csc3c2CCCCC3)cc1`, the potentiation was -0.665%.
For `CCN(C(=O)c1sc2cc(OC)ccc2c1Cl)c1ccccc1`, the potentiation was -5.49%.
In the case of `Cc1ccc(NC(=O)Cc2ccc(NC(=O)N3CCCCc4ccccc43)cc2)cc1` it was -2.54%; in that of `COc1ccc(C(=O)OCC(=O)N2CC(=O)Nc3ccccc32)cc1Br`, -9.38%; in that of `CCOC(=O)N1CCc2c(sc(NCc3cccc(F)c3)c2C(=O)Nc2ccccc2OCC)C1`, -0.26%.
In the case of `Cc1cc2c(=O)n(C)c(SCC(=O)c3cc4ccccc4o3)nc2s1` it was 30.1% (active).
Regarding `Cc1ccc(O)c(NC(=O)CCS(=O)(=O)c2nc(-c3ccc4c(c3)OCO4)cc(C(F)(F)F)n2)c1`, the potentiation is 5.96%.
Turning to `COc1ccccc1N1CCN(c2ccc(=O)n(CC(=O)NCc3ccc(OC(C)C)cc3)n2)CC1`, the potentiation was -2.29%.
`CCn1c(SCC(=O)c2ccc(Cl)s2)nnc1-c1cccs1`: the potentiation is 5.97%.
With `O=C(Nc1c(-c2ccc(F)cc2)nc2ccccn12)c1cccc(F)c1`, the potentiation was 12.9%.
With `O=C(COC(=O)c1ccc(NS(=O)(=O)c2cccs2)cc1O)Nc1ccc(F)cc1`, the potentiation is 35.7% (active).
Regarding `CC(=O)NS(=O)(=O)c1ccccc1`, the potentiation is 10.6%.
As for `O=C(Cn1cc(SCc2cccc(Cl)c2)c2ccccc21)N1CCCCC1`, the potentiation was 1.4%.
Consider `Clc1ccc(CSc2nncn3c2cc2occc23)cc1`, for which the potentiation was 0.301%.
